Experiment [1] is described as follows: stimulators of nuclear beta-catenin in C2C12, primary screen, imaging, WNT3A-conditioned medium, mouse C2C12, NPC library (AID 1117326; in the data active means nuclear beta-catenin stimulation mostly above about 4.2%, no sharp cut-off; inactive means mostly below about 10%). The following applies: stronger effect = higher value.
A short description of experiment [2]: stimulators of insulin release from INS-1E, primary screen, cell-based, 5 mM glucose, NPC library (AID 1117329;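 active means compound raises insulin release from rat beta cells at 5 mM glucose, no numeric limit stated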). The note with it: rat INS-1E insulin secretion, at 10 µM, stronger effect = higher value.
A short description of experiment [3]: growth inhibition of GSK3B-pretreated HCT116 cells – cell-based, CellTiter-Glo, 0.2 to 20 µM (AID 1117336;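 active means compounds lowering colon cancer cell viability after pretreatment blocking the GSK3B kinase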). The note with it: HCT116 viability after GSK3B inhibitor, at 20 µM, stronger effect = higher value.
Experiment [4] is described as follows: inhibition of endothelial tube formation, primary screen, imaging, VEGF stimulated, CD31 staining, tube area, NPC library (AID 1117340;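 active means compound that reduces growth-factor-driven endothelial tube area in a mixed cell culture, no cutoff stated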). The following applies: VEGF-stimulated ADSC/ECFC co-culture, at 10 µM, stronger effect = higher value.
The nature of experiment [5]: glucagon-like peptide 1 release enhancers, primary assay, NCI-H716 cell line, NPC library (AID 1117341;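 active means compound raises GLP1 secretion from the human gut endocrine cells, with no numeric limit stated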). The following applies: NCI-H716 cells, at 10 µM, stronger effect = higher value.
Experiment [6] can be described thus: HCT116 colon cancer cell growth inhibition, primary screen, CellTiter-Glo luminescence, NPC library (AID 1117342;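 active means compounds that lower survival of HCT116 colon cancer cells in the luminescence readout, no numeric limit stated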). The note with it: at 20 µM (top of the series). (In ATP-based viability assays light output follows the ATP content of the culture.)
A short description of experiment [7]: CellTiter-Glo luminescent readout of SW480 viability loss, NPC library primary (AID 1117343;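 active means compounds that lower viability of the colon cancer cells in the luminescence readout, with no numeric limit stated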). The following applies: CellTiter-Glo luminescence; at 20 µM (top of the series).
A short description of experiment [8]: decreased DLD-1 cellular survival, CellTiter-Glo luminescent readout, NPC compound collection, primary HTS (AID 1117346;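 active means compounds that lower survival of DLD-1 colon cancer cells in the luminescence readout, no cutoff given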). The note with it: DLD-1 viability, CellTiter-Glo luminescence; at 20 µM (top of the series).
The target in experiment [9] is 6-phosphogluconate dehydrogenase, decarboxylating (Homo sapiens) (UniProt P52209). Description: 6PGD enzyme inhibitors, primary screen, biochemical, human, recombinant enzyme, NADPH absorbance (AID 1159550;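 active means at least 20% inhibition of 6-phosphogluconate dehydrogenase activity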). The following applies: recombinant 6PGD, NADPH absorbance 341 nm; at 10 µM; stronger effect = higher value.
The nature of experiment [10]: differential killing of epithelial or mesenchymal cells, primary screen, imaging, PC-3E GFP, TEM4-18 mCherry, co-culture (AID 1345086;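 active means compounds killing one labelled cell type while sparing the other, by normalised counts and ratio limits, not self-fluorescent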;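 on all read-outs here: cells exposed to compound for 72 h before imaging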;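 on red/green cell ratio (normalised): normalised mesenchymal count divided by normalised epithelial count so high means epithelial killing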). The note with it: imaging cell counts, at 1 µM; for red/green cell ratio (normalised): actives lie on both sides, counts scaled to control wells, 1 = unselective.
Experiment [11] can be described thus: survival rescue of mitochondrial mutant cells in low glucose, primary screen, MELAS cybrids, Rieske KO mouse fibroblasts, CellTiter-Glo (AID 1508586).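 Further: z relative to plate mean and SD of compound and empty wells.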
Experiment [12] has as its target NAD(+) hydrolase SARM1 (Homo sapiens) (UniProt Q6SZW1). Kind of experiment: SARM1 TIR NADase inhibitors, cell lysate, NAD-Glo luminescence (AID 1508614;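 active means compound whose remaining NAD level is above about 45 nM, limit read from the data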). The following applies: SAM-TIR HEK293T lysate NADase, at 1 µM, stronger effect = higher value.
In experiment [13] the target is Mitogen-activated protein kinase 7 (Homo sapiens) (UniProt Q13164). Kind of experiment: ERK5 transactivation activators in reporter cells, primary screen, cell-based, HTS (AID 1508626;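 active means luciferase signal above three times the same-plate solvent-only control wells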;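 further: luciferase driven by Gal4-ERK5 fusion binding five Gal4 sites before minimal TATA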). The following applies: HeLa Gal4-ERK5 transactivation, 18 h, at 5 µM, stronger effect = higher value.
Experiment [14] in a line: sensitizers of A549 cells to miR-34 induction, primary screen, imaging, A549 dox-inducible miR-34, nuclei and caspase counts (AID 1347080;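 active means compounds whose cell count with miR-34 switched on is under 0.7 times the count with it off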). The following applies: A549 miR-34 inducible, Hoechst nuclei count, 48 h.
For experiment [15], the system named is F380Y. Kind of experiment: modulators of BK channel variants, profiling panel, selectivity assay, cell-based, U2OS BacMam, thallium flux, beta subunits (AID 1259406;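 active means thallium flux through the channel raised or lowered by more than 3 SD from vehicle-only wells, actives on both sides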;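 further: initial slope of Thallos dye fluorescence rise after thallium is added; log ratio against the mean of 0.3% DMSO vehicle wells on the same plate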). The note with it: at 30 µM.
The subject of experiment [16] is F380Y/beta2Delta. The experiment is described as above. The note with it: at 30 µM.
The target of experiment [17] is Calcium-activated potassium channel subunit alpha-1 (Homo sapiens) + Leucine-rich repeat-containing protein 26 (Homo sapiens) (UniProt Q12791+Q2I0M4). Described as above. The following applies: F380Y/Slo1WT/gamma1, at 30 µM.
In experiment [18] the test system is R275C. The description is as above. The following applies: at 30 µM.
Experiment [19] deals with R275C/beta1. The experiment is described as above. The note with it: at 30 µM.
Experiment [20] has as its system R275C/beta2Delta. The description is as above. The following applies: at 30 µM.
The mark [21] stands for this setting: measured here: epithelial PC-3E GFP cell survival.
Setting [22] is: measured here: mesenchymal TEM4-18 mCherry cell survival.
Setting [23] is: MELAS cybrid survival, CellTiter-Glo 48 h, stronger effect = higher value.
The mark [24] stands for this setting: Rieske KO mouse fibroblast survival, CellTiter-Glo 72 h.

SMILES strings stand for the structures. “And” between values parts separate entries of the source, which are not always exact repeats. Equal entries are not always repeated. Some structures have more than one record in an assay (separate samples or runs), and their calls can disagree. The source made the active and inactive calls.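 How the source made its calls, unless noted: active means mean z-score across replicates of 1.96 or higher in either the MELAS or the Rieske mutant cell line; inactive means the rest.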

Chain of NAD(+) hydrolase SARM1 (Homo sapiens) (Q6SZW1 whole entry, looked up, the tested form may be a part): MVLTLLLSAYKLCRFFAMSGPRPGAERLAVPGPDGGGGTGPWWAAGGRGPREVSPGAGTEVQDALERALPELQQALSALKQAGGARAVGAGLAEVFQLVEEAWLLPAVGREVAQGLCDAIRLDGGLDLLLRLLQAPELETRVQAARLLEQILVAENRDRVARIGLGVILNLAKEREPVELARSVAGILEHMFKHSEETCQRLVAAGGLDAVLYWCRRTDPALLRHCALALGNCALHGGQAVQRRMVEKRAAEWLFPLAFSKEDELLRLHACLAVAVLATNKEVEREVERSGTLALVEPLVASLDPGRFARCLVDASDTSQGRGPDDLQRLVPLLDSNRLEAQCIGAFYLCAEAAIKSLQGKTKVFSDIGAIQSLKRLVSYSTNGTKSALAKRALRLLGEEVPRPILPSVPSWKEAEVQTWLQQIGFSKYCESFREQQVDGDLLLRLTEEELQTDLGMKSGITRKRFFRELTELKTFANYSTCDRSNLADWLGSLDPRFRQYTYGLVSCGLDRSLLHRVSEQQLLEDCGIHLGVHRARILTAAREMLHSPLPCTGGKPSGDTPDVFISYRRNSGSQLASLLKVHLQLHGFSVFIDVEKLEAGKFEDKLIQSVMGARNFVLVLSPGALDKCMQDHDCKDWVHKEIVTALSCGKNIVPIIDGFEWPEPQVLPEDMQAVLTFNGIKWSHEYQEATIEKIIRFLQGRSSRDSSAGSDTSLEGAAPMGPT
Chain of 6-phosphogluconate dehydrogenase, decarboxylating (Homo sapiens) (P52209 whole entry, looked up): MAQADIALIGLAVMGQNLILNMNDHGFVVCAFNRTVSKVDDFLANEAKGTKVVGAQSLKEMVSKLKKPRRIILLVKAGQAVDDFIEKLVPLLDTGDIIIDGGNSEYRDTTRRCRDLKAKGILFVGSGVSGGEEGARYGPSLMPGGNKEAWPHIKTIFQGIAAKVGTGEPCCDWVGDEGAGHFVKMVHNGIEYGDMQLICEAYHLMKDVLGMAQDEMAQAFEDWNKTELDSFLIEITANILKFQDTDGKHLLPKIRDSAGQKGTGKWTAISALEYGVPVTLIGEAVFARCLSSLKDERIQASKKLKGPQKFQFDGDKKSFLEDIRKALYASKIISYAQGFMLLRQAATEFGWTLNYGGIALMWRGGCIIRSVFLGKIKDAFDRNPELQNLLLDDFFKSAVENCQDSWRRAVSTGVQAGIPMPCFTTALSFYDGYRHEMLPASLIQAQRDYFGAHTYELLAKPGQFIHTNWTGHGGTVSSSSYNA
Chain of Mitogen-activated protein kinase 7 (Homo sapiens) (Q13164 whole entry, looked up, the tested form may be a part): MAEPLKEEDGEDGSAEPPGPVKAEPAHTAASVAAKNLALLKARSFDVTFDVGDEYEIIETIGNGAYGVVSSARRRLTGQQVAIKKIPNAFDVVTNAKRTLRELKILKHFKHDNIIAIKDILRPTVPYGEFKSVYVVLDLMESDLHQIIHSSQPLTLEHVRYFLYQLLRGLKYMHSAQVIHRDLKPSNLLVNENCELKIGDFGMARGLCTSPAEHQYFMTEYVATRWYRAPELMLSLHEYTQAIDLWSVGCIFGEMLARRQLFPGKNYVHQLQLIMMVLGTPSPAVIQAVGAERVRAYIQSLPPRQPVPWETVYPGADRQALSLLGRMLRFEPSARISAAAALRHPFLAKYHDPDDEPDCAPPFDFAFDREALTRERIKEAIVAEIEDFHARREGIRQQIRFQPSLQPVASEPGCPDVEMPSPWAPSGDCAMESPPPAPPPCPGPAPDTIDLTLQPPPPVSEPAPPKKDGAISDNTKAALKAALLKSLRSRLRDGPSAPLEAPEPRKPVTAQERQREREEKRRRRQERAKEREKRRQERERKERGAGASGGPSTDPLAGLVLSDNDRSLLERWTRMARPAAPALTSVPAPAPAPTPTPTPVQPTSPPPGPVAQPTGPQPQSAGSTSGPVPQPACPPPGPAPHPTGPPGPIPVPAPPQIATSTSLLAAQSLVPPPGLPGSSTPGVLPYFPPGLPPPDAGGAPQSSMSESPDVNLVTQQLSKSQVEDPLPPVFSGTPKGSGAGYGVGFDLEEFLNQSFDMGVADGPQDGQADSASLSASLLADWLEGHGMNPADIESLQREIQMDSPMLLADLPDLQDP
Chain of Calcium-activated potassium channel subunit alpha-1 (Homo sapiens) + Leucine-rich repeat-containing protein 26 (Homo sapiens) (Q2I0M4 whole entry, looked up, one chain of several): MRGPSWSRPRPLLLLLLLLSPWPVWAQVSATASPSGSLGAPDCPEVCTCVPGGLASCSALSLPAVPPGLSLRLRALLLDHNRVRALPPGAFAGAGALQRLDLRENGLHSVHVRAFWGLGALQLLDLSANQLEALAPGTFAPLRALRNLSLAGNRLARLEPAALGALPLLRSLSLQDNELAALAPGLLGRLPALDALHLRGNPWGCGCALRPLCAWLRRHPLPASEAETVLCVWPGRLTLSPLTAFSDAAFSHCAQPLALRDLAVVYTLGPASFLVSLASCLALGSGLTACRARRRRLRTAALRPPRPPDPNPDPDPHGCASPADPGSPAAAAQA

As to `CNC(=O)Oc1ccc2c(c1)[C@]1(C)CCN(C)[C@@H]1N2C`, the nuclear beta-catenin stimulation is -0.4% (inactive) in experiment [1] (at 10 µM) and 0% in experiment [1] (stimulation, at 2 µM). Moreover, the insulin secretion stimulation in [2] was 5% (inactive). Besides, the viability decrease in experiment [3] is 5% (inactive). For the same compound, the tube area decrease in experiment [4] was -23.5% (inactive). Besides, in experiment [5], the GLP1 secretion stimulation was 3.8% (inactive). The inhibition of viability in experiment [6] was 23.3% (inactive). Further, the results for the viability decrease (inhibition) in experiment [7] and in experiment [8] were 38.9% (inactive) and 0.2% (inactive), respectively. For the same compound, in experiment [9], the inhibition (commonly the drop in the measured response relative to a control, in per cent) is -7.09% (inactive) and -14.3% (inactive) and -6.98% (inactive). In addition, in [10], the red/green cell ratio (normalised) is 0.96 (inactive). Further, the normalised cell number in experiment [10] (setting [21]) is 1.03; in experiment [10] (setting [22]), 1. In addition, the z-score in [11] (setting [23]) is -0.485 (inactive) and 0.886 (inactive); in [11] (setting [24]), -0.245 and 0.787. Besides, the remaining NAD in [12] was 10 nM (inactive). In addition, the luciferase signal in experiment [13] was 40 AU (inactive).
In the case of `Cc1c(OCC(F)(F)F)ccnc1CS(=O)c1nc2ccccc2[nH]1` (stereo not given), the nuclear beta-catenin stimulation in experiment [1] (at 10 µM) was 5.4% (inactive); in experiment [1] (stimulation, at 2 µM) it was 2.1%. Further, in [2], the insulin secretion stimulation is 0.9% (inactive). Besides, the viability decrease in experiment [3] is 27.8% (inactive). Moreover, the tube area decrease in experiment [4] is 32.8% (inactive). Moreover, the GLP1 secretion stimulation in experiment [5] was -1.8% (inactive). Besides, in experiment [6], the inhibition of viability was 54.6% (active). Also, the viability decrease (inhibition) in [7] is 13.2% (inactive); in experiment [8] it was -8.8% (inactive). Moreover, in [9], the inhibition is -1.09% (inactive). Besides, in experiment [10], the red/green cell ratio (normalised) is 1.36 (inactive) and 1.09 (inactive). The normalised cell number in [10] (setting [21]) is 0.7 and 1.26; in experiment [10] (setting [22]), 0.95 and 1.36. The z-score in experiment [11] (setting [23]) is -0.355 (inactive) and 2.16 (active); in experiment [11] (setting [24]), 0.886 and 0.276. In addition, the remaining NAD in [12] was 10 nM (inactive). In addition, the luciferase signal in experiment [13] is 60 AU (inactive).
For `O=C1N=C(O)CN1/N=C/c1ccc(-c2ccc([N+](=O)[O-])cc2)o1`, the nuclear beta-catenin stimulation in experiment [1] (at 10 µM) was 4.1% (inactive); in [1] (stimulation, at 2 µM), 4.2%. The insulin secretion stimulation in experiment [2] was 2.6% (inactive). Further, in experiment [3], the viability decrease was 9.2% (inactive). Besides, the tube area decrease in experiment [4] is -8.8% (inactive). Also, in experiment [5], the GLP1 secretion stimulation was 1.9% (inactive). The inhibition of viability in [6] was 20.3% (active). In addition, the viability decrease (inhibition) is -30.5% (inactive) in [7] and 5% (inactive) in [8]. The inhibition in experiment [9] was 13.4% (inactive). For the same compound, the red/green cell ratio (normalised) in experiment [10] was 1.07 (inactive). Further, the normalised cell number in experiment [10] (setting [21]) amounted to 1.02; in experiment [10] (setting [22]), 1.1. Also, the z-score in experiment [11] (setting [23]) was 0.073 (inactive); in experiment [11] (setting [24]), 0.247. Also, the remaining NAD in experiment [12] was 10 nM (inactive). Further, in experiment [13], the luciferase signal is 156 AU (inactive).
Regarding `CC(=O)O[C@]1(C(C)=O)CC[C@H]2[C@@H]3C=C(C)C4=CC(=O)CC[C@]4(C)[C@H]3CC[C@@]21C`, the nuclear beta-catenin stimulation was 2.7% (inactive) in [1] (at 10 µM) and 1.9% in experiment [1] (stimulation, at 2 µM). Further, the insulin secretion stimulation in [2] was 0.1% (inactive). Further, the viability decrease in [3] was -86.9% (inactive). Also, in experiment [4], the tube area decrease was -10.2% (inactive). Moreover, the GLP1 secretion stimulation in experiment [5] was 0% (inactive). The inhibition of viability in [6] was 46.5% (inactive). Moreover, the viability decrease (inhibition) in [7] is 59.6% (active); in experiment [8], 22.4% (inactive). The inhibition in experiment [9] is -2.23% (inactive). Moreover, the fold change in experiment [14] (stronger effect = lower value, cell number ratio, induced over uninduced) is 0.793 (inactive) and 0.839 (inactive); in experiment [14] (measured here: relative caspase fold change +Dox/-Dox) it was 1.65 and 1.15. For the same compound, the cell count was 7300 and 6980 in experiment [14] (measured here: total cells with miR-34 induction, stronger effect = lower value); 9200 and 8320 in experiment [14] (measured here: total cells without miR-34 induction). The z-score in experiment [11] (setting [23]) was -0.444 (inactive) and 0.0969 (inactive); in experiment [11] (setting [24]) it was -0.239 and -0.33. Besides, in [12], the remaining NAD was 10 nM (inactive). The luciferase signal in experiment [13] is 52 AU (inactive). The log fold change Tl+ flux is 0.00819 (inactive) in experiment [15]; 0.0101 (inactive) in [16]; -0.00133 (inactive) in experiment [17]; -0.0376 (inactive) in experiment [18]; 0.00523 (inactive) in experiment [19]; -0.00852 (inactive) in experiment [20].

Source of the values: PubChem BioAssay.
